Bioassay records: PubChem, Emory University Molecular Libraries Screening Center
14-3-3g Raf – alters human 14-3-3 gamma binding to Raf peptide. inhibition, % at 40 µM. P61981. FP, 14-3-3gamma / TMR-pS259-Raf peptide binding. 0.19% of 160,000 active; in the data active = inhibition above about 30%;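 note: 0% = protein plus tracer without compound and 100% = blank with tracer alone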
Target sequence (P61981 whole entry, looked up): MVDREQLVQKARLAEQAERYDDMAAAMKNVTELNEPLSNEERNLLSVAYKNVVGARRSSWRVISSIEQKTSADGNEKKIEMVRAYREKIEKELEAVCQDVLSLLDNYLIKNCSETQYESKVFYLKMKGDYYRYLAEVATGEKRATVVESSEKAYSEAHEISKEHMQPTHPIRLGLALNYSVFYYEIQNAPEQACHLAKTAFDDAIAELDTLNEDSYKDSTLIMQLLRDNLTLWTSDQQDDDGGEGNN
* marks the source's active call; other numbers are inactive results; + = active, no number; ! = not confirmed by another sample. This excerpt belongs to a sample that is enriched for hits.

SMILES	14-3-3g Raf
NC(=O)c1c(NC(=O)c2ccccc2Cl)sc2c1CCCC2	4
CCn1cc(C(=O)NCc2ccco2)c(=O)c2cc(S(=O)(=O)N3CCCCCC3)ccc21	-2
COc1ccc(-c2csc(Nc3ccc(C)cn3)n2)cc1C	0
CCc1ccc(C2=CC(c3cccc(Br)c3)n3ncnc3N2)cc1 (stereo not given)	4
CCCSc1nnc2c(n1)OC(c1cc(OC)c(O)c(OC)c1)Nc1ccccc1-2 (stereo not given)	-9
CCCCCn1c(N)c(C#N)c2nc3ccccc3nc21	-7
CCCSc1nnc2c(n1)OC(C)Nc1ccccc1-2 (stereo not given)	-5
COC(=O)C1=C(C)N(C)C(C)=C(C(=O)OC)C1c1ccc(C(F)(F)F)cc1	-6
Cc1ccc(-n2c3nc(=O)n(C)c(=O)c-3cc3c(Cl)cccc32)cc1C	-4
O=C1CN(C(=O)c2cccc(Br)c2)C(c2ccccc2)c2cc(F)ccc2N1 (stereo not given)	-7
c1ccc(CNc2ncnc3ccccc23)cc1	-5
CSc1nnc2c(n1)OC(c1ccc(N(C)C)cc1)Nc1ccccc1-2 (stereo not given)	-2
CSc1ccc(-c2nc3ncccn3c2Nc2ccccc2C)cc1	-32
CCCCNC(=O)c1ccc2c(=O)n(Cc3ccco3)c(=S)[nH]c2c1	-66
COCCNc1ncnc2ccccc12	31*
COc1ccc(NC(=O)C2(C)CC3c4ccccc4C2c2ccccc23)cc1 (stereo not given)	55*
CCC(=O)NC(c1ccc(Cl)cc1)c1ccc2cccnc2c1O (stereo not given)	1
COc1ccc(OC)c(NC(=O)COc2cc(C)ccc2C(C)C)c1	74*
CCOC(=O)C(C)Oc1ccc2c(c1)oc(=O)c1ccccc12 (stereo not given)	-2
CCN(CC)c1ncnc2sc(C(=O)N(C)C3CCCCC3)c(C)c12	-1
CCc1nc(C)ccc1OCC(=O)NCCCN(C)C	-4
COc1ccc(NC(=O)C23CCC(C2)C(C)(C)C3=O)cc1 (stereo not given)	1
CC1=C(C(=O)Nc2ccccc2)C(c2ccc([N+](=O)[O-])cc2)NC(=S)N1 (stereo not given)	4
O=S(=O)(c1cccc2c(S(=O)(=O)N3CCN(c4ccccc4)CC3)cccc12)N1CCN(c2ccccc2)CC1	7
Cn1c(=O)c(N2CCOCC2)c2c3c(cccc31)C(=O)c1ccccc1-2	50*
SMILES	14-3-3g Raf
CCc1ccc(S(=O)(=O)N=C2C=C(Nc3ccc(C(=O)OC)cc3)C(=O)c3ccccc32)cc1	33*
COc1cc(-n2cc(-c3ccccc3)n(CC(=O)Nc3ccccc3C)c2=O)cc(OC)c1OC	-8
O=C(CN1C(=O)c2ccc([N+](=O)[O-])cc2C1=O)Nc1ccc(Br)cc1C(=O)O	-2
Clc1ccc(CSc2nnc3c(n2)OC(c2ccncc2)Nc2ccccc2-3)cc1 (stereo not given)	-47
NC(=O)c1c(NC(=O)c2ccc(F)cc2)sc2c1CCCC2	-12
CCC(C)OC(=O)C1=C(C)NC2=C(C(=O)CC(c3ccc(OC)cc3)C2)C1c1ccc(OC)c(OC)c1 (stereo not given)	-11
Fc1ccccc1C1C=C(c2cccs2)Nc2nnnn21 (stereo not given)	-8
Cc1nc2nc(-c3ccccc3)[nH]n2c(=O)c1Cc1ccccc1	-15
O=C1C(Cl)=C(NC2CCCCC2)C(=O)N1c1cccc(C(F)(F)F)c1	-3
COc1cc2[nH]c(=S)n(Cc3cccnc3)c(=O)c2cc1OC	-2
Cc1nnc(NC(=O)Cn2ccnc2)s1	-3
C=CCSc1nnc2c(n1)OC(C)(C)Nc1ccc(Br)cc1-2	112*
O=[N+]([O-])c1cccc(N2COc3ccc(Cl)cc3C2)c1	-2
C/C(O)=c1/c(=O)nc2cccc3c2=c1c1ccccc1c3=O	35*
Cc1cc(C)cc(N2COc3cc4c(cc3C2)OCO4)c1	9
O=C1c2cccc3c(N4CCCCC4)ccc(c23)C(=O)N1CCCO	-18
CCCSc1nnc2c(n1)OC(c1cc3c(cc1Cl)OCO3)Nc1ccccc1-2 (stereo not given)	-50
O=C(C[n+]1cccc(Br)c1)c1ccccc1	3
Cc1ccccc1C(=O)N1CCC(C(=O)N2CCN(c3ccccc3)CC2)CC1	10
C=C(C)c1cccc(C(C)(C)NC(=O)N2CC=C(c3ccccc3)CC2)c1	5
Cc1ccccc1CN1CCN(CC(=O)O)C1=O	-2
COC(=O)c1ccc(Sc2ccc(C)cc2)c(NC=O)c1	1
Cc1ccccc1Cn1c(CCNC(=O)c2ccc(F)cc2)nc2ccccc21	32*
O=C1c2cccc3c(Cl)ccc(c23)C(=O)N1c1ccccc1	-4
CCCSc1nnc2c(n1)OC(c1ccsc1)Nc1ccccc1-2 (stereo not given)	64*
SMILES	14-3-3g Raf
CCc1c(C)sc(NC(=O)c2cc(-c3cccc(OC)c3)nc3ccccc23)c1C(=O)OC	-19
CCSc1nnc2c(n1)OC(c1ccccc1F)Nc1ccccc1-2 (stereo not given)	3
COc1ccc(-c2cc(C(=O)Nc3cccc(O)c3)no2)cc1OC	-9
Cc1cccc(C)c1N(C)S(=O)(=O)c1ccc2[nH]cc(C(=O)NCc3ccccn3)c(=O)c2c1	44*
CCC(C)NC(=O)c1ccc(NCC2CCCO2)c([N+](=O)[O-])c1 (stereo not given)	-8
CCOc1ccccc1-n1c(SCC(N)=O)nnc1-c1cccnc1	2
COc1cccc(C2/C(=C(\O)c3ccc(Cl)cc3)C(=O)C(=O)N2c2nc3ccccc3s2)c1 (stereo not given)	-9
CCN(CC)Cc1c(O)c(Cl)cc2c(C)cc(=O)oc12	63*
COc1ccc(N=Cc2cc(Cc3ccccc3Cl)cc([N+](=O)[O-])c2O)cc1OC	79*
CC(C)CNS(=O)(=O)N(C)C	-1
COc1ccc(CC(=O)Oc2c(S(=O)(=O)c3ccc(C)cc3)c(C)nn2-c2ccccc2)cc1	-7
CCOc1ccc(C(NC(=O)c2ccc(F)cc2)c2ccc(OC)c(OC)c2)cc1 (stereo not given)	-1
COc1cc(C(=O)Nc2ccc(CC#N)cc2)cc(OC)c1OC	21
COc1ccc2c3c(cccc13)C(=O)c1ccccc1-2	32*
Cc1ccccc1C1C=C(c2ccc(Br)s2)Nc2nnnn21 (stereo not given)	1
Cc1ccc(C)c(Nc2ccc([N+](=O)[O-])c3nonc23)c1	34*
CCC(C)NC(=O)C(CC)(C(F)(F)F)C(F)(F)F (stereo not given)	-12
COC(=O)c1ccc(C(=O)OC)c(NC(=O)c2ccc(OC)cc2OC)c1	-33
CCSc1nnc2c(n1)OC(c1ccc(OC3CCCC3)cc1)Nc1ccccc1-2 (stereo not given)	26
COc1cccc2c1C(=O)c1c(O)c3c(c(O)c1C2=O)C[C@@](O)(C(=O)CO)C[C@@H]3O[C@H]1C[C@H](N)[C@H](O)[C@H](C)O1	57*
COC(=O)CSc1ccc2c3c(cccc13)C(=O)c1ccccc1-2	20
O=C(COc1ccc([N+](=O)[O-])cc1)Nc1ccccn1	-13
Clc1ccc(C2=CC(c3cccs3)n3nnnc3N2)cc1 (stereo not given)	-23
Cc1ccccc1-n1c(SCc2ccccc2)nnc1-c1cccnc1	1
O=C(CN(Cc1ccccc1)S(=O)(=O)c1ccc(Br)cc1)Nc1ccc(Br)cc1	-3
CCN(C(=O)CN1C(=S)NC(C)(C)CC1C)c1ccc(C)c(C)c1 (stereo not given)	-5
Clc1ccc(Sc2c(-c3ccccc3)nc3ncccn23)cc1	39*
